Laboratory results published in PubChem BioAssay (Tox21).
Records with an inconclusive call do not appear. Entries that show only a call come without a potency. A structure can be active in one record and inactive in another. Calls of active or inactive are those of the source. Unless noted, calls follow the shape of the dose curve; as a rule, active = well fitted curve in the direction sought with a large enough effect in the repeat runs; inconclusive = weak or mixed curves; inactive = no such curve, though single readings can be large; an effect the other way counts as inactive or inconclusive.

Experiments:
[1] = qHTS assay to identify small molecule agonists of the RXR signaling pathway - cell viability counter screen (AID 1159529); also: nearly all actives have a fitted effect of over 50% in size; also: potency is read from the fitted curve at half-maximal effect
How it was run: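 Cell viability is measured by CellTiter-Glo luminescence, 30 min at room temperature, in wells already read for beta-lactamase. Engineered HEK 293T cells (RXR-alpha-UAS-bla) are dosed 16 hr at 37 C. Tetraoctyl ammonium bromide serves as positive control.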

[2] = target: Luciferin 4-monooxygenase (Photinus pyralis) (UniProt P08659); assay: qHTS assay to identify small molecule inhibitors of firefly luciferase (AID 1224835); also: series mostly up to about 120 µM; nearly all actives have a fitted effect of over 25% in size
Chain of Luciferin 4-monooxygenase (Photinus pyralis) (P08659 whole entry, looked up): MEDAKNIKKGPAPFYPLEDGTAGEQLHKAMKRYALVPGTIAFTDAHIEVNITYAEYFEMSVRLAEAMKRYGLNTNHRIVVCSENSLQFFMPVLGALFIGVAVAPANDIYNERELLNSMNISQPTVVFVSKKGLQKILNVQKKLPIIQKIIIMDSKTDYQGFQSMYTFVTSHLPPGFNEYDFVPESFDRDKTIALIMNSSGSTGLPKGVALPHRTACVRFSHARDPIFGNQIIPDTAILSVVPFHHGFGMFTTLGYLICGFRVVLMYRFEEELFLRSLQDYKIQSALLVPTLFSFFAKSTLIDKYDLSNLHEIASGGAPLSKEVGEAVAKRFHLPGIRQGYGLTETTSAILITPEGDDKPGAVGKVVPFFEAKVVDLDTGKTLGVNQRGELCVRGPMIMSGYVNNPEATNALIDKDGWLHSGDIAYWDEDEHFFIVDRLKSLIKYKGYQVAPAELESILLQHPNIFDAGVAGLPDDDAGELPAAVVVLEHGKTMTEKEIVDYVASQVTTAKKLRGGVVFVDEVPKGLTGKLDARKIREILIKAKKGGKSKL
How it was run: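 Quantitative HTS format; KM concentrations of both substrates. Purified P. pyralis FLuc activity quantified from luminescence images.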

[3] = qHTS assay to identify small molecule agonists of the constitutive androstane receptor (CAR) signaling pathway - cell viability counter screen (AID 1224836); also: series mostly up to about 92 µM; nearly all actives have a fitted effect of over 45% in size
How it was run: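 Counter screen multiplexed with the CAR reporter readout: HepG2 cells co-transfected with hCAR and the CYP2B6-2.2kb construct receive a 15-concentration compound series and 0.75 uM PK11195 (final), then CellTiter-Fluor fluorescence is read after 23 h.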

[4] = qHTS assay to identify small molecule antagonists of the constitutive androstane receptor (CAR) signaling pathway - cell viability counter screen (AID 1224837); also: series mostly up to about 92 µM; nearly all actives have a fitted effect of over 45% in size
How it was run: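 Cells are seeded, rested 4 hr at 37 C/5% CO2, dosed with compound (15-point series) and 50 nM CITCO, incubated a further 23 hr, and then CellTiter-Fluor reagent is added before fluorescence is read. The line is HepG2 with stable hCAR and CYP2B6-2.2kb.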

[5] = target: Nuclear receptor subfamily 1 group I member 3 (Homo sapiens) (UniProt Q14994); assay: qHTS assay to identify small molecule antagonists of the constitutive androstane receptor (CAR) signaling pathway (AID 1224838);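 also: HepG2 cells stably expressing hCAR with CYP2B6 luciferase reporter stimulated by CITCO; nearly all actives have a fitted effect of over 40% in size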; also: potency is read from the fitted curve at half-maximal effect
Chain of Nuclear receptor subfamily 1 group I member 3 (Homo sapiens) (Q14994 whole entry, looked up): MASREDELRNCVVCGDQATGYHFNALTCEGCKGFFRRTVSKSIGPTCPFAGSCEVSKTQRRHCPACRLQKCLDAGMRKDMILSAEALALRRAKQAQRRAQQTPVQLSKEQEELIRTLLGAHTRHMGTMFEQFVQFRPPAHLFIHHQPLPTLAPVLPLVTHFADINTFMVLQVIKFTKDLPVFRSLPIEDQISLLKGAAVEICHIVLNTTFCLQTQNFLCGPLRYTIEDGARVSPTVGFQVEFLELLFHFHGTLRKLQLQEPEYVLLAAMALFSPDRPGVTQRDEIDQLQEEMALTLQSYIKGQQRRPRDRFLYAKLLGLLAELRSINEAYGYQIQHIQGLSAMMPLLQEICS
How it was run: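 Luminescence from a CYP2B6-2.2kb promoter reporter in hCAR-expressing HepG2 cells reflects CAR signaling. Cells received compounds at 15 concentrations and 50 nM CITCO (final), then incubated 24 h at 37 C/5% CO2.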

[6] = qHTS assay to identify small molecule antagonists of the estrogen related receptor signaling pathway with the pleiotropic PPARgamma coactivator (PGC) from Tox21 10K library - cell viability counter screen (AID 1224840; active = well fitted cell-killing curve with a large enough effect in the repeat runs, not every such curve was filed as active; also: nearly all actives have a fitted effect of over 40% in size)
How it was run: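 Cell viability is measured by CellTiter-Fluor fluorescence in PGC/ERR cells that receive compounds after a 6-hour attachment period and are then incubated 17.5 hours at 37 C.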

[7] = qHTS assay to identify small molecule antagonists of the estrogen related receptor signaling pathway with the pleiotropic PPARgamma coactivator (PGC) from Tox21 10K library (AID 1224841; call rule not given here; also: series mostly up to about 92 µM; actives are mostly falling curves and most rising ones were filed inactive; nearly all actives have a fitted effect of over 50% in size)
How it was run: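 Cells stably carrying the PGC/ERR reporter, seeded at 2,000 per well, received pin-transferred compounds 6 h post-plating. Exposure lasted 18 h at 37 C. Signal: One-Glo luminescence.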

[8] = qHTS assay to identify small molecule agonists of the estrogen related receptor signaling pathway with the pleiotropic PPARgamma coactivator (PGC) from Tox21 10K library (AID 1224842); also: nearly all actives have a fitted effect of over 15% in size
How it was run: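 PGC/ERR reporter cells (NTP line) were seeded 2,000 per well, rested 6 h at 37 C/5% CO2, then pin-dosed with compounds in DMSO for 18 h at 37 C; luciferase read by One-Glo luminescence after 30 min at room temperature.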

[9] = qHTS assay to identify small molecule agonists of the hypoxia (HIF-1) signaling pathway - cell viability counter screen (AID 1224844; calls by dose curve; also: nearly all actives have a fitted effect of over 50% in size)
How it was run: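 Viability counter screen: HRE-bla ME-180 cells plated 5 hrs before compound addition, treated 17 hrs at 37C and 5% CO2, then CellTiter-Glo added after the FRET reporter read; luminescence after 30 min.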

[10] = qHTS assay to identify small molecule antagonists of the retinoid acid receptor (RAR) signaling pathway - cell viability counter screen (AID 1159551); also: nearly all actives have a fitted effect of over 35% in size
How it was run: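 ATP-based viability, C3RL4 cells, 6 h at 37 C with 1 uM final retinol co-added after compound; luminescence read 30 min post CellTiter-Glo, RT.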

[11] = qHTS assay to identify small molecule antagonists of the estrogen related receptor (ERR) signaling pathway from Tox21 library - cell viability counter screen (AID 1224834); also: nearly all actives have a fitted effect of over 30% in size
How it was run: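 Compounds in DMSO were pinned onto ERR cells that had been incubated for 6 h, and the plates were held at 37 C for 17.5 h. CellTiter-Fluor reagent was then added and fluorescence was measured after 30 min.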

[12] = target: Nuclear receptor subfamily 1 group I member 3 (Homo sapiens) (UniProt Q14994); assay: qHTS assay to identify small molecule agonists of the constitutive androstane receptor (CAR) signaling pathway (AID 1224839); also: series mostly up to about 92 µM; nearly all actives have a fitted effect of over 15% in size
How it was run: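 A 15-concentration quantitative screen uses HepG2 cells co-transfected stably with human CAR and CYP2B6-2.2kb reporter. Treatment lasts 24 h with 0.75 uM PK11195 final present; ONE-Glo luminescence is the signal.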

[13] = target: Thyrotropin receptor (Homo sapiens) (UniProt P16473); assay: qHTS assay to identify small molecule agonists of the thyroid stimulating hormone receptor (TSHR) signaling pathway (AID 1224843; calls by dose curve; also: nearly all actives have a fitted effect of over 45% in size)
Chain of Thyrotropin receptor (Homo sapiens) (P16473 whole entry, looked up): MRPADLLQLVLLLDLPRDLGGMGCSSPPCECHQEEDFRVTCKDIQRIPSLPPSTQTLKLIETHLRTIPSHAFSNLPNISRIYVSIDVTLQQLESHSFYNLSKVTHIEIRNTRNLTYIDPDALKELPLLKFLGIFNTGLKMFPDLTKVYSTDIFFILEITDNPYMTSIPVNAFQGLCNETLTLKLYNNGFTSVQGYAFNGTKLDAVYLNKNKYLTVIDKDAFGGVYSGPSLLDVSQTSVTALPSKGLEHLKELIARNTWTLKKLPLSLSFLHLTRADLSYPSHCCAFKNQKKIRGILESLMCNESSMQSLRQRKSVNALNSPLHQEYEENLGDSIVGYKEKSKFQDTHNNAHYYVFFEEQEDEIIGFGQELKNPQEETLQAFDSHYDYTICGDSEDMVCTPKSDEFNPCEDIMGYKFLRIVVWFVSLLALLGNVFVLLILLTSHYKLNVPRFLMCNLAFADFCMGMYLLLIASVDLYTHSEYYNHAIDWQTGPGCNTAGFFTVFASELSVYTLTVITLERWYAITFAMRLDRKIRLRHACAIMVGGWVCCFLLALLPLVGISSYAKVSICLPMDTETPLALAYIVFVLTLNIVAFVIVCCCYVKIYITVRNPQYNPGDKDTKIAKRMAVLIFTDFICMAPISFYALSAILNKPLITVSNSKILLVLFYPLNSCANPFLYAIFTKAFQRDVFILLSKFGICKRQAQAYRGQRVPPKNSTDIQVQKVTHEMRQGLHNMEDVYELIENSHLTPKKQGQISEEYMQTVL
How it was run: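 Using 15 concentrations per compound in triplicate, cAMP production was monitored in TSHR-HEK293 cells after 30 min compound incubation at RT; HTRF reagents followed, with fluorescence intensity recorded after 1 h.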

Row | Compound | Potency [1] | Potency [2] | Potency [3] | Potency [4] | Potency [5] | Potency [6] | Potency [7] | Potency [8] | Potency [9] | Potency [10] | Potency [11] | Potency [12] | Potency [13]
1 | Cc1ccc(C(C)(C)C)c(O)c1 | 47.4 µM (active) and inactive | inactive | inactive | inactive | 59.1 µM (active) | inactive | inactive | inactive | inactive |  |  |  | 
2 | c1ccc2ncccc2c1 | inactive | inactive | inactive | inactive | inactive | inactive |  |  | inactive | inactive | inactive | inactive | inactive
3 | CC(=O)[C@H]1CC[C@H]2[C@@H]3CC=C4C[C@@H](O)CC[C@]4(C)[C@H]3CC[C@]12C |  | inactive | inactive | inactive | inactive | inactive | inactive | inactive | inactive | inactive |  | inactive | inactive
